{"source": "ChEMBL document CHEMBL3988442", "about": "“University of Dundee, Small-Polar-MMV Screening Library” (2021)", "note": "The campaign covered roughly 69,000 compounds. About 950 (1.4%) showed an effect of 50% or more. Many of the other results were omitted from the sample, so strong results are more common in it than they were.", "data": [{"test_system": "Mycobacterium tuberculosis", "test": "Cornell M. t heat shock assay; also: in the data most compounds retested in dose-response had high values", "type": "functional, organism-based", "set-up": "dose or concentration left out as unconfirmed", "units": {"Percent Effect": "%"}, "values": [{"smiles": "CCn1c(CN(C)C)nnc1C1CCN(c2nccc(NC)n2)CC1", "Percent Effect": -31.54}, {"smiles": "CS(=O)(=O)N1C[C@H]2CC[C@@H]1CN(Cc1ccncc1)C2", "Percent Effect": -0.4425}, {"smiles": "O=C(NC1CCC1)[C@@H]1C[C@@H]2CCN(Cc3cccs3)C[C@@H]2O1.O=C(O)C(F)(F)F", "Percent Effect": 3.012}, {"smiles": "Cn1cncc1C(=O)N1CCOC2(COCCN(CC3CC3)C2)C1.O=C(O)C(F)(F)F", "note": "(centres undefined)", "Percent Effect": 41.2}, {"smiles": "Cc1ccc(CN2CCC(O)(Cn3nc(-c4cccs4)oc3=O)CC2)o1.O=C(O)CC(O)(CC(=O)O)C(=O)O", "Percent Effect": 5.66}, {"smiles": "CCOc1cc(CN(C)CC(=O)O)ccc1OC(F)F.Cl", "Percent Effect": -22.89}, {"smiles": "Cc1nc(COC[C@H]2CCC[C@@]23CN(C(C)C)CCO3)cs1.O=C(O)C(F)(F)F", "Percent Effect": -25.66}, {"smiles": "CC(C)N(C)CC(=O)Nc1nccn1Cc1ccccc1Cl", "Percent Effect": 70.24}, {"smiles": "Cl.Clc1ccccc1CN1CCc2nc(C3CCCCN3)ncc2C1", "note": "(centres undefined)", "Percent Effect": 12.35}, {"smiles": "O=C(O)C(F)(F)F.O=C(O)C(F)(F)F.O=C1[C@H]2CN(Cc3cccs3)C[C@H]2CN1CCN1CCCC1", "Percent Effect": -16.55}, {"smiles": "Br.Cc1cc(C)nc(NCCC(=O)NCCn2ccnc2C)n1", "Percent Effect": -9.93}, {"smiles": "COC(=O)CNC(=O)CC1COc2ccc(C(=O)N(C)C)cc2N1C", "note": "(centres undefined)", "Percent Effect": 7.778}, {"smiles": "CCCOc1ccccc1CN[C@@H]1CCC[C@H]1Cc1cc(C)no1.O=C(O)CC(O)(CC(=O)O)C(=O)O", "Percent Effect": -26.27}, {"smiles": "Cc1ccc(C(=O)N2Cc3c(CN4CCCCC4)nn(C)c3C2)cc1F.O=C(O)C(F)(F)F", "Percent Effect": -32.35}, {"smiles": "CS(=O)(=O)CC(=O)NCC1OCCc2cn(CC3CC3)nc21", "note": "(centres undefined)", "Percent Effect": 11.68}, {"smiles": "Cn1cc(CNC2CCc3c(ccc(=O)n3Cc3cccnc3)C2)cn1.O=C(O)C(F)(F)F.O=C(O)C(F)(F)F", "note": "(centres undefined)", "Percent Effect": 12.8}, {"smiles": "CN(C)[C@@H]1CCN(C(=O)c2ccsc2)[C@H]1Cc1cccnc1.O=C(O)C(F)(F)F.O=C(O)C(F)(F)F", "Percent Effect": -16.81}, {"smiles": "Cc1cnn(CC(C)NCc2csc(-c3ccsc3)n2)c1", "note": "(centres undefined)", "Percent Effect": 27.16}, {"smiles": "Cc1cc(N2CCCC2c2nnc3n2CCCCC3)nc(N)n1", "note": "(centres undefined)", "Percent Effect": -8.114}, {"smiles": "COCCNC(=O)Cn1c(-c2cccc(F)c2)nc(C)c(CCO)c1=O", "Percent Effect": 66.78}, {"smiles": "Clc1ccc(C2(CNC3=NCCN3)CCCC2)cc1.I", "Percent Effect": 20.92}, {"smiles": "CCOCC(=O)Nc1nccn1Cc1ccccc1Cl", "Percent Effect": 94.36}, {"smiles": "CCCOC1CCCN(Cc2nc(-c3ccc(F)cc3F)oc2C)C1", "note": "(centres undefined)", "Percent Effect": -26.76}, {"smiles": "COc1ccc(CN2C[C@@H]3OCCN(CC4CCCO4)[C@@H]3C2)cc1.O=C(O)C(F)(F)F.O=C(O)C(F)(F)F", "note": "(some centres undefined)", "Percent Effect": 2.354}, {"smiles": "CCOCCCn1c(NC(=O)c2ccnc(C)n2)nc2ccccc21", "Percent Effect": 94.99}, {"smiles": "CCc1ccc(CN2CCN(c3ccc(Cl)nn3)CC2)nc1", "Percent Effect": 15.06}, {"smiles": "O=C(NCC(O)c1ccc(F)c(F)c1)c1ccccc1F", "note": "(centres undefined)", "Percent Effect": -2.812}, {"smiles": "O=C(Cn1cccnc1=O)NC(Cc1ccsc1)c1ccccn1", "note": "(centres undefined)", "Percent Effect": 17.67}, {"smiles": "CCS(=O)(=O)N1CCN(CCOC)c2ncccc2C1", "Percent Effect": 7.581}, {"smiles": "Cc1nn(CC(=O)Nc2ccc(F)cc2)c(N)c1C#N", "Percent Effect": 51.75}, {"smiles": "Cc1ccc(O)c(CN(CCCn2ccnc2)Cc2ccc(C)s2)c1.O=C(O)CC(O)(CC(=O)O)C(=O)O", "Percent Effect": 105.6}, {"smiles": "CCCc1nc(NCCOC)c2c(n1)c(C)nn2CC", "Percent Effect": -17.61}, {"smiles": "CN(C)CCNC(=O)c1sc2ccccc2c1C1CCC(CN)CC1.Cl", "note": "(centres undefined)", "Percent Effect": 20.1}, {"smiles": "Cc1noc(C(C)C)c1C(=O)NCCCN1CCNCC1.Cl", "Percent Effect": 0.9177}, {"smiles": "COCCN1CCc2c(CNC(=O)c3nccn3C)cncc2C1.Cl.Cl.Cl", "Percent Effect": 7.945}, {"smiles": "COC(=O)CCc1c(C)nn(-c2nc(C)cc(=O)[nH]2)c1C", "Percent Effect": 103.1}, {"smiles": "CC(C)(C)Nc1c(C2CCCN(C(=O)C3CC3)C2)nc2ccccn12.Cl", "note": "(centres undefined)", "Percent Effect": -26.51}, {"smiles": "Fc1cnc(N2CCCn3cnc(COc4cccnc4)c3C2)nc1.O=C(O)C(F)(F)F", "Percent Effect": 9.371}, {"smiles": "CC(C)CN1C[C@H]2CCN(Cc3cccnc3)CC[C@H]2S1(=O)=O.O=C(O)C(F)(F)F.O=C(O)C(F)(F)F", "Percent Effect": -7.462}, {"smiles": "COCCN1C[C@@H]2[C@@H](OC)CCN(Cc3cccs3)[C@@H]2C1.O=C(O)C(F)(F)F.O=C(O)C(F)(F)F", "Percent Effect": -45.94}, {"smiles": "O=C(O)C(F)(F)F.O=C1CC[C@]2(CC[C@@H](NC(=O)NCc3cccnc3)CC2)N1", "Percent Effect": 2.106}, {"smiles": "CC(C)c1nn(C)cc1CNC1CCOc2ccccc21.Cl", "note": "(centres undefined)", "Percent Effect": -5.42}, {"smiles": "Clc1ccccc1C1(c2ccnc(C3CCCC3)n2)CCNCC1", "Percent Effect": 57.06}, {"smiles": "CN(C)CCNCCC(Cc1ccccc1)C1CCOC(C)(C)C1.O=C(O)C(=O)O", "note": "(centres undefined)", "Percent Effect": -22.2}, {"smiles": "Cc1ccnc(NC(=O)C2(n3cnnn3)CCCCC2)c1", "Percent Effect": -14.84}, {"smiles": "Cl.c1cnc2[nH]c(C3CCCNC3)c(CN3CCCOCC3)c2c1", "note": "(centres undefined)", "Percent Effect": -14.8}, {"smiles": "CC(c1cc(F)ccc1F)N(C)CCS(=O)(=O)CCC(N)=O", "note": "(centres undefined)", "Percent Effect": 49.2}, {"smiles": "Fc1ccc(CNCC2OCCc3cn(CC4CC4)nc32)cc1.O=C(O)C(F)(F)F.O=C(O)C(F)(F)F", "note": "(centres undefined)", "Percent Effect": 12.69}, {"smiles": "Cc1c(C2N3C[C@]4(C)CN2C[C@](C)(C3)C4=O)[nH]c(=O)[nH]c1=O", "note": "(some centres undefined)", "Percent Effect": 74.22}, {"smiles": "Cl.NC(CC1CCCC1)c1ccccc1", "note": "(centres undefined)", "Percent Effect": -17.85}, {"smiles": "Cc1noc(NCc2cc(F)ccc2F)n1", "Percent Effect": -3.185}, {"smiles": "O=C(O)Cn1ccc(=O)c2cc(F)ccc21", "Percent Effect": 12.91}, {"smiles": "CCn1cc2c(n1)C(COC)CN(C(=O)c1ccccn1)C2", "note": "(centres undefined)", "Percent Effect": -31.72}, {"smiles": "COc1cc2c(cc1CNC(Cc1cccs1)c1nccs1)OCCO2.Cl", "note": "(centres undefined)", "Percent Effect": 2.723}, {"smiles": "Cc1[nH]/c(=N\\C(=O)c2csc(NCC(C)C)n2)sc1C", "Percent Effect": 103.2}, {"smiles": "Cc1cccc(CN2C[C@@H]3CN(C(=O)c4cnccn4)C[C@@H]3C2=O)n1.O=C(O)C(F)(F)F", "Percent Effect": -21.43}, {"smiles": "O=C(O)c1cc(/C=C/c2ccccc2)ncn1", "Percent Effect": -25.85}, {"smiles": "COc1ccc(-c2cc3nn(CC(N)=O)c(=O)n3c(C)n2)cc1", "Percent Effect": 28.25}, {"smiles": "Cl.NCC1CCC(c2c(C(=O)NCCO)sc3ccccc23)CC1", "note": "(centres undefined)", "Percent Effect": 85.23}, {"smiles": "Cn1cc(CN2CCC3(CC2)CCN(C(=O)c2cscn2)CC3)cn1.O=C(O)C(F)(F)F", "Percent Effect": -25.9}, {"smiles": "Cc1ccc(C(=O)N2CCc3c(CNc4ncccn4)cncc3C2)o1.Cl", "Percent Effect": -7.52}, {"smiles": "Cc1occc1C(=O)NCC(=O)NCCOc1ccc2c(c1)CCC2", "Percent Effect": 50.55}, {"smiles": "COCC(=O)NC1CC2(CCN(Cc3ccco3)CC2)c2ccccc21.O=C(O)C(F)(F)F", "note": "(centres undefined)", "Percent Effect": -0.75}, {"smiles": "CS(=O)(=O)N1CCC(Nc2ccc(C#N)c(C(F)(F)F)c2)CC1", "Percent Effect": -3.037}, {"smiles": "CCN(Cc1ccncc1)C(=O)CCn1c(C)cc2ccccc21", "Percent Effect": 10.06}, {"smiles": "Cc1cncc(C(=O)N2C[C@@H]3CN(S(C)(=O)=O)CCO[C@@H]3C2)c1.O=C(O)C(F)(F)F", "Percent Effect": 15.78}, {"smiles": "CCn1nc(C)c(CN(CCCN(C)C)Cc2ccccn2)c1C", "Percent Effect": -9.336}, {"smiles": "CCN(CC)Cc1cn2c(n1)CN(Cc1c(C)noc1C)CC2.O=C(O)C(F)(F)F.O=C(O)C(F)(F)F", "Percent Effect": -4.28}, {"smiles": "CCc1n[nH]c(C2CN(Cc3ncc(CC)o3)CCO2)n1", "note": "(centres undefined)", "Percent Effect": -30.6}, {"smiles": "COCCN1Cc2nccn2CC(COCc2csc(C)n2)C1.O=C(O)C(F)(F)F.O=C(O)C(F)(F)F", "note": "(centres undefined)", "Percent Effect": 2.482}, {"smiles": "CCN1CCC2(CC1)CC(NCc1cccs1)c1ccccc1O2.O=C(O)C(F)(F)F.O=C(O)C(F)(F)F", "note": "(centres undefined)", "Percent Effect": -24.55}, {"smiles": "CCc1ccc2c(C3CN(C(C)=O)C3)ncn2c1", "Percent Effect": -5.457}, {"smiles": "Cc1nc(CN2C(=O)C[C@H]3[C@H]2CCN3CC2CCOC2)cs1.O=C(O)C(F)(F)F", "note": "(some centres undefined)", "Percent Effect": -4.028}, {"smiles": "CCOC(=O)N1CCC(Nc2cc(CC)nc3c(C)c(C)nn23)CC1", "Percent Effect": -7.891}, {"smiles": "O=c1cc(CN2CCCC2)nc2n1CCCN(Cc1ccsc1)C2", "Percent Effect": -27.96}, {"smiles": "Clc1cccc(CNC2CCN(CCc3ccncc3)CC2)c1", "Percent Effect": -16.56}, {"smiles": "Cc1ccc(-c2cc(-c3c(C)nn(CCO)c3C)c(C#N)c(N)n2)cc1", "Percent Effect": 10.03}, {"smiles": "O=C(NCc1ccccn1)[C@@]12CCO[C@@H]1CCN(Cc1ccccn1)C2.O=C(O)C(F)(F)F.O=C(O)C(F)(F)F.O=C(O)C(F)(F)F", "Percent Effect": 19.83}, {"smiles": "C1CC(CN2C[C@H]3CC[C@@H]2CN(Cc2nnc(C4CC4)o2)C3)C1", "Percent Effect": 16.6}, {"smiles": "CCn1ccc(-c2cc(NCCCOc3ccccc3C)nc(C)n2)n1", "Percent Effect": 105.6}, {"smiles": "N#Cc1ccc(NCCNc2ccc(C(F)(F)F)cn2)nc1", "Percent Effect": 51.52}, {"smiles": "CCOCc1cccc(S(=O)(=O)Nc2ncc(C)s2)c1", "Percent Effect": 52.82}, {"smiles": "O=C(O)C(F)(F)F.c1cnc(N2Cc3nccn3CC(COc3cccnc3)C2)nc1", "note": "(centres undefined)", "Percent Effect": -4.281}, {"smiles": "CNc1cncc(C2CCCN2Cc2cccc(C)n2)n1", "note": "(centres undefined)", "Percent Effect": 0.9246}, {"smiles": "CCOCc1ccc(CNc2cncc(-n3cccn3)n2)cc1", "Percent Effect": -0.9926}, {"smiles": "Cc1cnn(CC2CCCN2Cc2nccn2CC(F)(F)F)c1", "note": "(centres undefined)", "Percent Effect": 101.7}, {"smiles": "Cn1c(N2CCOCC2)nc2cc(C(=O)N3CCCOCC3)ccc21", "Percent Effect": -23.59}, {"smiles": "Cc1cnn(CC2CCCCN2CC(=O)Nc2nc(C)cs2)c1", "note": "(centres undefined)", "Percent Effect": 74.94}, {"smiles": "Cl.O=C(CN1CCCC1=O)N1CCC(O)(Cn2ccc3ccncc32)CC1", "Percent Effect": 9.776}]}]}
